Among the data in the supplement of paper PMC6555819 are PBM binding z-score values, retold here.

For one assay, the system named is RXRa homodimer (NR concentration 180 nM). In words: PBM binding z-score (relative to random genomic background probes); higher = stronger binding; sequences stand for … in GC…GCGATTGACAGCGTAGAATGAAGG
A digest of the protocol: (§1)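 On custom Agilent 4×180K arrays, double-stranded probes with 34-nt variable regions carried direct-repeat seeds, single-nucleotide variants, half-site ablations or random human genomic background. Ligand-free nuclear receptor dimers were applied for 1 h, and binding was read with antibodies against each partner (one per run). Binding z-scores come from regression-normalized fluorescence, with the random background probes as reference.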
With TCTATTAGTTGATTAGGGCATCCGAAACAGCGGA, the PBM binding z-score came out at 0.604.
Still for that read-out and setting: the figure for ACTATTTGTTGACTTAGGGCAACCGATACGACGC is 0.588; for ACTAGCAGGCCAAGGGTCACTTAAGATTAGTCCG it is 3.87.
Regarding GATACAGGGTCAAGGCCAGACTACGCGTATTGAT, the PBM binding z-score worked out at 5.73.
Sequence TCAATGAGGTTAAAGATCAGGGAACGTGGCGTCG showed a PBM binding z-score of 4.18.
Sequence GATACAGGGTCAACGCCAGAGTACGCGTATTGAT had a PBM binding z-score of 6.68.
The sequence CGTCCAAGTTCAGCAGGTCAGTGAAAGCGACGTG displayed a PBM binding z-score of 2.52.
On the same count and under the same terms, the figure for TGAATGAGGTTATAAGATCAGGGAACGTTGCAAA is 1.86; for ACTATTAGTTGACTTAGGGAAACCGATACGACGC it is 0.147.
The sequence AGTACAGGGTCACTAGGCCAGAGTAGGTACGAAT showed a PBM binding z-score of 5.43.
Turning to GGGACGAGGGCAAGTTGATAGCAGAGTTTGATGG, the PBM binding z-score came to 1.06.
Take TGAATGAGGTTAAAGATCAGGGCACGTGGCGTCG: the PBM binding z-score is 3.95.
Regarding ACTCGGAGGACAAAGGGCAGAGCTACGCCAGTGA, the PBM binding z-score is 0.615.
Still for that read-out and setting: in the case of TCATATAGGTAATACAGGTGAAGGTCGGCATCTA it was 1.46.
Sequence TATAGCAGGCCAGAGGGTCACTCAAGAGGTACGG registered a PBM binding z-score of 2.67.
On to TCTATTAGATGAAGGGCAACCGACGAGTCCGTTT, for which the PBM binding z-score amounted to 0.961.
On the same count and under the same terms, the figure for CCTACTGGGCCTCGAAAGGTCATTGATTCAGTGA is 4.83.
Same read-out and setting: the figure for TCTAGTAGATCAATAGAGGTTAAGAAAGTGCGCT is 1.56; for AGTCAAAGTTCACTAAGTAACGTAAGATTCAGCT it is 3.9.
The sequence AGAACTAGGGCAATGAGTTGATAGCACGGGTGGC returned a PBM binding z-score of 0.422.
TCAAGCAGGCCAGAGGGTCACTCAAGAGGTACGG registered a PBM binding z-score of 2.67.
As to TCTATTAGTCGAAGGGCAACCGACGAGTCCGTTT, the PBM binding z-score was determined as 0.534.
Still for that read-out and setting: the figure for CGTCAAAGTACAACTAAGGTAACGTAAAGCACGC is 0.543; for GCTCGGAGGACAAGGTCAGAGATTTGTCCGTAGA it is 2.23; for ATCTCTAGGAAACAAGTTCAGTGAAAGAGAGGAC it is 0.725.
As for CCGACTGGGGCAGAACGGTTACCATACCATCCGG, the PBM binding z-score is -0.293.
The sequence GCTCGGAGGACAAGGTCAGAGCATTGTCCGTAGA showed a PBM binding z-score of 2.61.
On the same count and under the same terms, the figure for GCAACGAGGGCAAGTTGATAGCAGAGTTTGATGG is 0.98; for TCTATTAGTTGATTAGGCCAACCGAAACAGCGGA it is 0.635.
Still for that read-out and setting: in the case of TCATATAGGTAGACAGGTGAAAGTCCGTAAGTTA it was 0.907.
On the same count and under the same terms, the figure for TCTCGGAGGACACGAAGGTCAGAACTTTCCAGAG is 1.51; for TCCGACAGGTGAAGGTAACTCAGGTACGCAGTCG it is 0.788; for GCTTGTAGATCATGGTTAAGAAAGACTAAGCTAA it is -0.538.
Regarding CCGACTGGGGCAGGGTTACCATAACGCACAGCCA, the PBM binding z-score was determined as 1.06.
On the same count and under the same terms, in the case of GCTTGTAGATCAAGGGTAAGAAAGACTAAGCTAA it was -0.00933.
Sequence TTACCAAGGTGAGCTGAGGTCGTTGAACCAACTC yielded a PBM binding z-score of 1.57.
On the same count and under the same terms, in the case of CTACCAAGGTGAACAAGGGCGTTGATTACTATTC it was 0.725; in that of TATAGTTGGTCAAAGGTCACACACTCGAAATGCG, 8.14.
CAAACTAGGTTAAAGGTCAAAGTCGAGCCAACCA had a PBM binding z-score of 8.81.
Same read-out and setting: the figure for AGAACGAGGGCACGCTGAGTTCATAGCAGAGTAG is 3.08.

The next assay relates to THRa:RXRa (NR concentration 90 nM, RXRa partner concentration 90 nM). The description is as above. Summed up: as §1
As to TCTATTAGTTGATTAGGGCATCCGAAACAGCGGA, the PBM binding z-score came to 0.428.
Turning to ACTATTTGTTGACTTAGGGCAACCGATACGACGC, the PBM binding z-score worked out at 1.12.
On the same count and under the same terms, in the case of ACTAGCAGGCCAAGGGTCACTTAAGATTAGTCCG it was 2.96.
On to GATACAGGGTCAAGGCCAGACTACGCGTATTGAT, for which the PBM binding z-score turned out to be 3.8.
On to TCAATGAGGTTAAAGATCAGGGAACGTGGCGTCG, for which the PBM binding z-score stood at 2.42.
The sequence GATACAGGGTCAACGCCAGAGTACGCGTATTGAT had a PBM binding z-score of 3.42.
With CGTCCAAGTTCAGCAGGTCAGTGAAAGCGACGTG, the PBM binding z-score stood at 1.96.
The sequence TGAATGAGGTTATAAGATCAGGGAACGTTGCAAA yielded a PBM binding z-score of 1.71.
The sequence ACTATTAGTTGACTTAGGGAAACCGATACGACGC registered a PBM binding z-score of 0.625.
The sequence AGTACAGGGTCACTAGGCCAGAGTAGGTACGAAT registered a PBM binding z-score of 3.41.
For GGGACGAGGGCAAGTTGATAGCAGAGTTTGATGG, the PBM binding z-score was determined as 1.61.
Take TGAATGAGGTTAAAGATCAGGGCACGTGGCGTCG: the PBM binding z-score was determined as 3.35.
Still for that read-out and setting: in the case of ACTCGGAGGACAAAGGGCAGAGCTACGCCAGTGA it was 0.877; in that of TCATATAGGTAATACAGGTGAAGGTCGGCATCTA, 1.31; in that of TATAGCAGGCCAGAGGGTCACTCAAGAGGTACGG, 1.76.
Consider TCTATTAGATGAAGGGCAACCGACGAGTCCGTTT, for which the PBM binding z-score is 0.13.
CCTACTGGGCCTCGAAAGGTCATTGATTCAGTGA came in with a PBM binding z-score of 3.14.
On to TCTAGTAGATCAATAGAGGTTAAGAAAGTGCGCT, for which the PBM binding z-score worked out at 2.09.
In turn, AGTCAAAGTTCACTAAGTAACGTAAGATTCAGCT came in with a PBM binding z-score of 1.55.
The sequence AGAACTAGGGCAATGAGTTGATAGCACGGGTGGC came in with a PBM binding z-score of 0.157.
TCAAGCAGGCCAGAGGGTCACTCAAGAGGTACGG showed a PBM binding z-score of 1.68.
Take TCTATTAGTCGAAGGGCAACCGACGAGTCCGTTT: the PBM binding z-score came to 0.187.
CGTCAAAGTACAACTAAGGTAACGTAAAGCACGC: the PBM binding z-score is 3.77.
The same measure, in the same setting: the figure for GCTCGGAGGACAAGGTCAGAGATTTGTCCGTAGA is 2.82; for ATCTCTAGGAAACAAGTTCAGTGAAAGAGAGGAC it is 0.835; for CCGACTGGGGCAGAACGGTTACCATACCATCCGG it is -0.413.
In the case of GCTCGGAGGACAAGGTCAGAGCATTGTCCGTAGA, the PBM binding z-score was determined as 2.87.
Still for that read-out and setting: in the case of GCAACGAGGGCAAGTTGATAGCAGAGTTTGATGG it was 1.36; in that of TCTATTAGTTGATTAGGCCAACCGAAACAGCGGA, 0.691; in that of TCATATAGGTAGACAGGTGAAAGTCCGTAAGTTA, 0.763.
In turn, TCTCGGAGGACACGAAGGTCAGAACTTTCCAGAG returned a PBM binding z-score of 2.69.
In the case of TCCGACAGGTGAAGGTAACTCAGGTACGCAGTCG, the PBM binding z-score came out at 1.3.
GCTTGTAGATCATGGTTAAGAAAGACTAAGCTAA: the PBM binding z-score is -0.389.
The sequence CCGACTGGGGCAGGGTTACCATAACGCACAGCCA yielded a PBM binding z-score of 0.632.
Same read-out and setting: the figure for GCTTGTAGATCAAGGGTAAGAAAGACTAAGCTAA is -0.138.
Consider TTACCAAGGTGAGCTGAGGTCGTTGAACCAACTC, for which the PBM binding z-score is 4.77.
As for CTACCAAGGTGAACAAGGGCGTTGATTACTATTC, the PBM binding z-score was determined as 2.13.
TATAGTTGGTCAAAGGTCACACACTCGAAATGCG: the PBM binding z-score was found to be 4.24.
Take CAAACTAGGTTAAAGGTCAAAGTCGAGCCAACCA: the PBM binding z-score stood at 3.85.
AGAACGAGGGCACGCTGAGTTCATAGCAGAGTAG yielded a PBM binding z-score of 3.31.
